Experimental data from PubChem BioAssay AID1159580 (chemical genetic matrix, 2015).
About 2,000 (36%) of roughly 5,500 compounds were called active. About 18% were inconclusive and are not listed. Cut-off read from the data, not from the text of the source: active = normalized growth mostly below about 0.91 (no sharp cut-off); inconclusive = no clear call, values can overlap the other calls; inactive = mostly above about 0.92. This is one part of the list.

Experiment: chemical genetic growth profiling, strain panel (AID 1159580);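 note: tested at 20 µM; growth read once vehicle control cultures reached saturation at 30 °C; 1 = growth at the plate median or of vehicle wells; lower values mean less growth of the strain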
Settings: S. cerevisiae deletion strains, growth OD

Measured: normalized growth

O=c1c2ccccc2nc2n1CCc1c-2[nH]c2ccccc12
inactive: locus YAL013W, strain DEP1, hits give low values 1.02 | locus YAL040C, strain CLN3, hits give low values 0.981 | locus YCL061C, strain MRC1 (second series), hits give low values 1.01 | locus YDR150W, strain NUM1, hits give low values 1.01 | locus YDR363W, strain ESC2, hits give low values 1.02 | locus YER002W, strain NOP16, hits give low values 0.996 | locus YGR078C, strain PAC10, hits give low values 1 | locus YJR075W, strain HOC1, hits give low values 1.02 | locus YMR263W, strain SAP30, hits give low values 1.01 | locus YMR307W, strain GAS1, hits give low values 0.999 | locus YNL128W, strain TEP1, hits give low values 0.964 | locus YNL153C, strain GIM3, hits give low values 0.928 | locus YNL175C, strain NOP13, hits give low values 0.945 | locus YNL197C, strain WHI3, hits give low values 0.97 | locus YNL224C, strain SQS1, hits give low values 0.982 | locus YNL322C, strain KRE1, hits give low values 1.02 | locus YOR083W, strain WHI5 (second series), hits give low values 0.906 | locus YPL055C, strain LGE1, hits give low values 1.02 | locus YPL241C, strain CIN2, hits give low values 1
